Measured values from PubChem BioAssay (EPA / NIEHS).
Inconclusive results are not listed. The source made the active and inactive calls. The calls were made as follows, unless noted: active = hit-call score of the fitted dose curve at least 0.9, where 1 is the maximum; inconclusive = response in the unintended direction; inactive = score below 0.9.

What was measured:
[1] = ATG_TCF_b_cat_CIS: Attagene CIS-FACTORIAL HepG2 Assay for human T-Cell-Factor with beta-catenin (TCF/b-cat) (AID 2282965; active = hit-call score of the fitted dose curve at least 0.9, where 1 is the maximum; inactive = score below 0.9); conditions: HepG2 TCF/beta-catenin cis-reporter transcription, actives raise or lower the signal
Summary of the method: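 HepG2, transient MRTU transfection, cis-element-driven reporters (endogenous TFs). 24 h compound exposure. Readout: reporter mRNA by RT-PCR + 6-FAM primer extension, HpaI digest, capillary electrophoresis. Gain/loss fit vs DMSO baseline.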

[2] = ATG_TAL_CIS: Attagene CIS-FACTORIAL HepG2 Assay for human TAL Basal Promoter (AID 2282966; active = hit-call score of the fitted dose curve at least 0.9, where 1 is the maximum; inactive = score below 0.9;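 also: background control endpoint measuring basal TAL promoter reporter mRNA not a specific factor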); conditions: HepG2 Attagene cis-factorial TAL promoter reporter; actives raise or lower the signal
Summary of the method: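 Basal-promoter background-control endpoint from a multiplexed HepG2 reporter panel. Cells were exposed 24 h, then reporter mRNA was read by RT-PCR/CE fluorescence and fitted in both directions relative to DMSO.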

[3] = ATG_TGFb_CIS: Attagene CIS-FACTORIAL HepG2 Assay for human Transforming Growth Factor (TGF) (AID 2282967; active = hit-call score of the fitted dose curve at least 0.9, where 1 is the maximum; inactive = score below 0.9); conditions: HepG2 Attagene CIS TGFb reporter, mRNA transcription; actives raise or lower the signal
Summary of the method: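 Bidirectional fitting relative to DMSO gave the endpoint. Underlying data: reporter mRNA from HepG2 cells carrying transiently transfected cis-regulated reporter constructs, harvested 24 h after dosing and analyzed by RT-PCR and capillary electrophoresis.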

[4] = ATG_VDRE_CIS: Attagene CIS-FACTORIAL HepG2 Assay for human Vitamin D Receptor Element (VDRE) (AID 2282968; active = hit-call score of the fitted dose curve at least 0.9, where 1 is the maximum; inactive = score below 0.9); conditions: HepG2 VDRE cis-reporter transcription, actives raise or lower the signal
Summary of the method: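 Compounds were applied for 24 h to HepG2 cells transfected with promoter-regulated reporter units. Total RNA was reverse-transcribed, and reporter amplicons were fluorescently labelled and sized by capillary electrophoresis.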

[5] = biological target: Nuclear receptor subfamily 1 group I member 3 (Homo sapiens) (UniProt Q14994); test: ATG_CAR_TRANS: Attagene TRANS-FACTORIAL HepG2 Assay for human Constitutive Androstane Receptor (CAR) (AID 2282969); conditions: HepG2 Attagene TRANS-FACTORIAL CAR reporter;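 also: activators raise reporter mRNA above DMSO so AC50 marks induction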
Sequence of Nuclear receptor subfamily 1 group I member 3 (Homo sapiens) (Q14994 whole entry, looked up, the tested form may be a part): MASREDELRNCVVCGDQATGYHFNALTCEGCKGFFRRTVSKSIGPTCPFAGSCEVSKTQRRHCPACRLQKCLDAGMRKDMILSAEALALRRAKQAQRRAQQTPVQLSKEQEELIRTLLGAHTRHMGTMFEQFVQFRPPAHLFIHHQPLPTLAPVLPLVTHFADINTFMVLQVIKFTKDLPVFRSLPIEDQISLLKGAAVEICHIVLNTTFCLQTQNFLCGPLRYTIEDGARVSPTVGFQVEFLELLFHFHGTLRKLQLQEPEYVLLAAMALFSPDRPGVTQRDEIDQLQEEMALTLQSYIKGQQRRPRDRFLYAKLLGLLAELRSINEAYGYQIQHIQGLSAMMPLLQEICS
Summary of the method: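 Transiently transfected HepG2, multiplex TRANS reporters (CAR-Gal4 chimera driving GAL4-UAS reporter). 24 h dosing. Readout: reporter transcript by RT-PCR + capillary electrophoresis, fluorescence intensity; positive direction vs DMSO.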

[6] = biological target: X-box-binding protein 1 (Homo sapiens) (UniProt P17861); test: ATG_Xbp1_CIS: Attagene CIS-FACTORIAL HepG2 Assay for human X-box Binding Protein 1 (XBP1) (AID 2282972; active = hit-call score of the fitted dose curve at least 0.9, where 1 is the maximum; inactive = score below 0.9); conditions: HepG2 XBP1 cis-element reporter, Attagene multiplex; actives raise or lower the signal
Summary of the method: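 Human hepatoma HepG2, cis-element reporter system, 24 h treatment; mRNA quantified by RT-PCR/CE fluorescence; fit relative to DMSO.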

[7] = ATG_M_19_TRANS: Attagene TRANS-FACTORIAL HepG2 Assay for M19 Transcription Factor (Internal Marker) (AID 2282974); conditions: HepG2 Attagene TRANS-FACTORIAL M19 internal marker reporter
Summary of the method: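 Using RT-PCR and capillary electrophoresis, reporter mRNA from transiently transfected human HepG2 cells was quantified following 24 h exposure; activity was fitted in the positive direction against DMSO.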

[8] = biological target: Bile acid receptor (Homo sapiens) (UniProt Q96RI1); test: ATG_FXR_TRANS: Attagene TRANS-FACTORIAL HepG2 Assay for Farnesoid X Receptor (FXR) (AID 2282979); conditions: HepG2 Attagene TRANS FXR-GAL4 reporter transcription;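 also: hits raise reporter mRNA above DMSO so AC50 marks FXR activation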
Sequence of Bile acid receptor (Homo sapiens) (Q96RI1 whole entry, looked up, the tested form may be a part): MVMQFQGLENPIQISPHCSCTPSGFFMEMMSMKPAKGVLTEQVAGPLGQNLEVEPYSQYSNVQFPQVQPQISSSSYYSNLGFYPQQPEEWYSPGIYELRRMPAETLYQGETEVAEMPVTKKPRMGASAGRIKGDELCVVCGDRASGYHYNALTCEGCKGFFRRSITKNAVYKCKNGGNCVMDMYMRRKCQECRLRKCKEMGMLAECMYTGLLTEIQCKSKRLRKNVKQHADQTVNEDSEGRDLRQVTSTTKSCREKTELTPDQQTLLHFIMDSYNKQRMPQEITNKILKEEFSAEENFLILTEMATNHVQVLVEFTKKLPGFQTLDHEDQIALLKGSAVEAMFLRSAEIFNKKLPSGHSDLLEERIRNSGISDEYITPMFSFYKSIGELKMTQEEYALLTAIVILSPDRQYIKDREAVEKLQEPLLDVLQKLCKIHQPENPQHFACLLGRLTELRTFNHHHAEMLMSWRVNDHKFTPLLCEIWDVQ
Summary of the method: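 HepG2 cells were transiently transfected with GAL4-UAS reporters driven by chimeric NR-Gal4 proteins and dosed for 24 h. Reporter mRNA was quantified by RT-PCR, fluorescent labelling, HpaI digestion and capillary electrophoresis, with gain of signal scored versus DMSO.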

[9] = ATG_M_06_TRANS: Attagene TRANS-FACTORIAL HepG2 Assay for M06 Transcription Factor (Internal Marker) (AID 2282983); conditions: HepG2 Attagene TRANS M06 internal marker reporter
Summary of the method: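 mRNA levels of a reporter transcript, quantified as FAM fluorescence on capillary electrophoresis, served as readout. HepG2 cells expressing exogenous GAL4-chimera reporter constructs were exposed for 24 h. Gain of signal over DMSO was evaluated.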

[10] = ATG_M_32_TRANS: Attagene TRANS-FACTORIAL HepG2 Assay for M32 Transcription Factor (Internal Marker) (AID 2282984); conditions: HepG2 Attagene TRANS M32 internal marker reporter
Summary of the method: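 Internal-marker readout from a multiplexed transcription reporter panel. HepG2 cells were transfected with GAL4-UAS reporter units, treated 24 hours, and reporter transcript levels determined by fluorescence after RT-PCR and capillary separation.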

[11] = biological target: Nuclear receptor subfamily 4 group A member 2 (Homo sapiens) (UniProt P43354); test: ATG_NURR1_TRANS: Attagene TRANS-FACTORIAL HepG2 Assay for human Nuclear Receptor Related Protein 1 (NURR1) (AID 2282985); conditions: HepG2 Attagene TRANS reporter, mRNA readout
Sequence of Nuclear receptor subfamily 4 group A member 2 (Homo sapiens) (P43354 whole entry, looked up): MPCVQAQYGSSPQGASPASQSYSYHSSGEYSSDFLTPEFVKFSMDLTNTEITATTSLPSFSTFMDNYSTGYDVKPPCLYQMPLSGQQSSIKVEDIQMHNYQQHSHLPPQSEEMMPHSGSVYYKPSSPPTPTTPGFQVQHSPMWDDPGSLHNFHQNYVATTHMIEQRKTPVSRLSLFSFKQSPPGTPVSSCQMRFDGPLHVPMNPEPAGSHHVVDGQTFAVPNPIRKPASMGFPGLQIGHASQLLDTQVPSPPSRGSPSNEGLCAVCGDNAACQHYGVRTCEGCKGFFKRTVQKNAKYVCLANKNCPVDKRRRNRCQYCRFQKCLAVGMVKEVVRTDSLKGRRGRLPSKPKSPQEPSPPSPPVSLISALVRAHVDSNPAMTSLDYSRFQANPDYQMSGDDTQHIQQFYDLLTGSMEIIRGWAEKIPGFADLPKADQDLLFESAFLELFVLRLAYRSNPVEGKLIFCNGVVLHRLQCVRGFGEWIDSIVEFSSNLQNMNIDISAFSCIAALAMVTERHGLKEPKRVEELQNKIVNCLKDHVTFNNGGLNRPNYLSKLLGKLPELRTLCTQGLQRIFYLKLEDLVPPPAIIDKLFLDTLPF
Summary of the method: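 Endpoint: reporter mRNA increase relative to DMSO. HepG2 cells transfected with reporter units, treated 24 h; RNA processed by RT-PCR, labelling, HpaI digestion and capillary electrophoresis.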

[12] = biological target: Transcriptional activator Myb (Homo sapiens) (UniProt P10242); test: ATG_Myb_CIS: Attagene CIS-FACTORIAL HepG2 Assay for human Myeloblastosis (Myb) Proto-Oncogene Transcription Factor (AID 2282986; active = hit-call score of the fitted dose curve at least 0.9, where 1 is the maximum; inactive = score below 0.9); conditions: HepG2 Attagene CIS-FACTORIAL Myb reporter transcription; actives raise or lower the signal
Sequence of Transcriptional activator Myb (Homo sapiens) (P10242 whole entry, looked up): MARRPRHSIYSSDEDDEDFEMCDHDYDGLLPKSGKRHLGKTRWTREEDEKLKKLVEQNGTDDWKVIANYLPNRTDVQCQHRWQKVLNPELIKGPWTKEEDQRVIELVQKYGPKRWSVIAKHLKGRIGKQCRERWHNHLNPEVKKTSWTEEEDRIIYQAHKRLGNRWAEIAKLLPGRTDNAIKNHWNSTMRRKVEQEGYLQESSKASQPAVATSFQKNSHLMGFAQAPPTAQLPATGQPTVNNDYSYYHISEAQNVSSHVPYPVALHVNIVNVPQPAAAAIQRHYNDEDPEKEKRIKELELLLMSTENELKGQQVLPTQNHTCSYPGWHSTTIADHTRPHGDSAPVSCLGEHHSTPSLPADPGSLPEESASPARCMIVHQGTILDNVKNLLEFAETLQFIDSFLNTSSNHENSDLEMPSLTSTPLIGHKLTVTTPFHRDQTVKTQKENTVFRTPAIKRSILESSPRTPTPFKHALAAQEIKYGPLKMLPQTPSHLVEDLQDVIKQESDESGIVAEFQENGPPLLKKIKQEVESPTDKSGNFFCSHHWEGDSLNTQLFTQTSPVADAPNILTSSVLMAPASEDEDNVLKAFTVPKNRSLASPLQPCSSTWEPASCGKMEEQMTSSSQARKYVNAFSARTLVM
Summary of the method: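 In this HepG2 transient-transfection format, cis-regulated reporter mRNA is quantified 24 h post-dosing by RT-PCR with capillary electrophoresis, fitted bidirectionally to DMSO baseline.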

[13] = biological target: Estrogen receptor (Homo sapiens) (UniProt P03372); test: ATG_ERa_TRANS: Attagene TRANS-FACTORIAL HepG2 Assay for human Estrogen Receptor alpha (ERa) (AID 2282970); conditions: HepG2 Attagene TRANS ERa GAL4 reporter, mRNA
Sequence of Estrogen receptor (Homo sapiens) (P03372 whole entry, looked up, the tested form may be a part): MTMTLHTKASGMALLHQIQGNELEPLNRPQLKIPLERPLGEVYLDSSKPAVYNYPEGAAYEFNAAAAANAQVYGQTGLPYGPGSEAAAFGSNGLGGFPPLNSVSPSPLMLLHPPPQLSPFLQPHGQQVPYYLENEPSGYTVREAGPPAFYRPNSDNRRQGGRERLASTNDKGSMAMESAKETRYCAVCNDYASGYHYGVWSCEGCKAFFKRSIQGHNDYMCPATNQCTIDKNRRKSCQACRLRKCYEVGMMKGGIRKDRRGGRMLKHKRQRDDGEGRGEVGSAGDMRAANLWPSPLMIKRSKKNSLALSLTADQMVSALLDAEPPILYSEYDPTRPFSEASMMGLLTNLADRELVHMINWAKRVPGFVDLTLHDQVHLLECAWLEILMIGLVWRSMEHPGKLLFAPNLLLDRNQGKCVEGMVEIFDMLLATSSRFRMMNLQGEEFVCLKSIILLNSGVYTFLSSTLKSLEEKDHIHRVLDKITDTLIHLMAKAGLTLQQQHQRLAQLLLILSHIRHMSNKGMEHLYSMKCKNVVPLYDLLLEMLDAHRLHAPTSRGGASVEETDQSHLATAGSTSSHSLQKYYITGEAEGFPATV
Summary of the method: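 Gal4-fusion ERa transactivation, measured as reporter transcript level in transiently transfected HepG2 cells. Exposure 24 h; RT-PCR plus capillary electrophoresis with fluorescence detection.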

[14] = biological target: Hepatocyte nuclear factor 4-alpha (Homo sapiens) (UniProt P41235); test: ATG_HNF4a_TRANS: Attagene TRANS-FACTORIAL HepG2 Assay for human Hepatocyte Nuclear Factor 4 alpha (HNF4a) (AID 2282982); conditions: HepG2 HNF4a transactivation reporter, mRNA readout
Sequence of Hepatocyte nuclear factor 4-alpha (Homo sapiens) (P41235 whole entry, looked up, the tested form may be a part): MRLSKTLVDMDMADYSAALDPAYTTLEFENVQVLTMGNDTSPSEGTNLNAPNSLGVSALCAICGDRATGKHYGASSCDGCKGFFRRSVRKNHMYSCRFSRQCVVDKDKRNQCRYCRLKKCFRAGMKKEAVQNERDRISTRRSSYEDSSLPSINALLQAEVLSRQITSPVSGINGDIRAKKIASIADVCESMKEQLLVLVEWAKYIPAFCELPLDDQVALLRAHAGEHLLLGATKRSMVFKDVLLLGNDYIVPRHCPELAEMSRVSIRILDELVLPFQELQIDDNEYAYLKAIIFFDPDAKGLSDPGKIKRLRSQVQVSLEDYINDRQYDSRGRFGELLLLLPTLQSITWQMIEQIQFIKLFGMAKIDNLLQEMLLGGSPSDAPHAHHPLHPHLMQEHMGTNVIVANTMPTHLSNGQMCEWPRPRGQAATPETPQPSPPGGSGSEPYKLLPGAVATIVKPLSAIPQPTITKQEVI
Summary of the method: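 Endpoint reflects transcriptional activation of a GAL4-UAS reporter by an HNF4a-GAL4 chimera in transfected HepG2 cells, 24 h post-dosing. Fluorescence from RT-PCR products separated by capillary electrophoresis; DMSO baseline.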

[15] = biological target: Steroid hormone receptor ERR1 (Homo sapiens) (UniProt P11474); test: ATG_ERRa_TRANS: Attagene TRANS-FACTORIAL HepG2 Assay for human Estrogen-Related Receptor alpha (ERRa) (AID 2282971); conditions: HepG2 Attagene TRANS reporter, ERRa transactivation
Sequence of Steroid hormone receptor ERR1 (Homo sapiens) (P11474 whole entry, looked up, the tested form may be a part): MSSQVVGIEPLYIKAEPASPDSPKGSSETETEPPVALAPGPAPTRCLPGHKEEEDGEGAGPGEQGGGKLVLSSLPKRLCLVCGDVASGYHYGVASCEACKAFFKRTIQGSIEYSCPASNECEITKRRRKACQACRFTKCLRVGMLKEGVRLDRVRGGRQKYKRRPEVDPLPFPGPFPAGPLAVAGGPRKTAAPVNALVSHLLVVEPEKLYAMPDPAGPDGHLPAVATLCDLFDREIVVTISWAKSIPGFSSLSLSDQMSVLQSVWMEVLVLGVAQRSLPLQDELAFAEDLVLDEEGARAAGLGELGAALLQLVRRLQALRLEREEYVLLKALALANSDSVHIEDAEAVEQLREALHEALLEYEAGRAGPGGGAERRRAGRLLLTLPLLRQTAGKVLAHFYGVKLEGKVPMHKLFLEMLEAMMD
Summary of the method: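 HepG2 cells transiently transfected with GAL4-UAS reporter units and chimeric NR-Gal4 constructs; after 24 hour compound incubation, reporter mRNA quantified by RT-PCR, fluorescent labelling and capillary electrophoresis, gain of signal versus DMSO.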

[16] = ATG_GAL4_TRANS: Attagene TRANS-FACTORIAL HepG2 Assay for GAL4 (Internal Marker) (AID 2282976); conditions: HepG2 Attagene TRANS GAL4 internal marker reporter
Summary of the method: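 Background-control readout: GAL4-UAS reporter transcript in transiently transfected HepG2 cells after 24 h compound exposure. Measured by RT-PCR, 6-FAM primer extension, HpaI digest and capillary electrophoresis; gain-of-signal fit versus DMSO.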

[17] = biological target: Glucocorticoid receptor (Homo sapiens) (UniProt P04150); test: ATG_GR_TRANS: Attagene TRANS-FACTORIAL HepG2 Assay for human Glucocorticoid Receptor (GR) (AID 2282978); conditions: HepG2 Attagene TRANS GR reporter, mRNA transcription;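 also: activators score as hits since higher reporter transcript over DMSO is fitted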
Summary of the method: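 Exogenous NR-GAL4 fusion activity was assessed through induced GAL4-UAS reporter transcripts in transfected human HepG2 cells, quantified after 24 h by RT-PCR and fluorescent capillary electrophoresis with DMSO as baseline.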

[18] = biological target: Oxysterols receptor LXR-alpha (Homo sapiens) (UniProt Q13133); test: ATG_LXRa_TRANS: Attagene TRANS-FACTORIAL HepG2 Assay for human Liver X Receptor alpha (LXRa) (AID 2282980); conditions: HepG2 Attagene TRANS reporter, LXRa transactivation
Sequence of Oxysterols receptor LXR-alpha (Homo sapiens) (Q13133 whole entry, looked up, the tested form may be a part): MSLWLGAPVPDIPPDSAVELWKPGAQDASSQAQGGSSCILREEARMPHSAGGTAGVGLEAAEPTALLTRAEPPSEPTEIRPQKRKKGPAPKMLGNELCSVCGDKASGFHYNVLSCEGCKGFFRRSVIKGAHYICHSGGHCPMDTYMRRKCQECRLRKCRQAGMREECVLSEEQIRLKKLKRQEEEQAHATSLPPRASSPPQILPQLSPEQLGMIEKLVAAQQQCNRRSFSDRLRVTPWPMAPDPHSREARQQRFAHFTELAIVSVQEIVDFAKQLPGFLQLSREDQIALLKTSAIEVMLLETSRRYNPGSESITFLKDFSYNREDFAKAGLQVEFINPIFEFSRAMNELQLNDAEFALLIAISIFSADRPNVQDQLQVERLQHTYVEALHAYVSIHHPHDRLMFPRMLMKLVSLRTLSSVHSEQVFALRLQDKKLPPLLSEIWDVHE
Summary of the method: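 HepG2 cells transiently transfected with GAL4-UAS reporter units for chimeric NR-Gal4 proteins, exposed to chemicals for 24 h. Reporter mRNA quantified by RT-PCR and capillary electrophoresis; gain of signal fitted relative to DMSO.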

[19] = biological target: Oxysterols receptor LXR-beta (Homo sapiens) (UniProt P55055); test: ATG_LXRb_TRANS: Attagene TRANS-FACTORIAL HepG2 Assay for human Liver X Receptor beta (LXRb) (AID 2282981); conditions: HepG2 Attagene TRANS GAL4-LXRb reporter, mRNA
Sequence of Oxysterols receptor LXR-beta (Homo sapiens) (P55055 whole entry, looked up, the tested form may be a part): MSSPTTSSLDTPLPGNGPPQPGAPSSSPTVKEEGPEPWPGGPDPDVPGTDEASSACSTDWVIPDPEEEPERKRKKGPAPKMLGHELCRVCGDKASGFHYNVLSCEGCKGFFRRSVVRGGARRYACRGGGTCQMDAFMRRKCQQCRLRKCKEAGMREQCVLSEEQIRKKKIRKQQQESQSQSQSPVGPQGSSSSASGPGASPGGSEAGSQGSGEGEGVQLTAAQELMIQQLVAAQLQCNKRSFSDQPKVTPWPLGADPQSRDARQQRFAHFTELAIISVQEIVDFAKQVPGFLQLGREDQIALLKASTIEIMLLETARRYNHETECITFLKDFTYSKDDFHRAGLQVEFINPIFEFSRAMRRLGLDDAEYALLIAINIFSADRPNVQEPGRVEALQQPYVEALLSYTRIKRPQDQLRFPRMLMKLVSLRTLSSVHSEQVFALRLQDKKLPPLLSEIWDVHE
Summary of the method: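 Multiplexed reporter assay, HepG2, 24 h dosing. Fluorescence of labelled RT-PCR products after capillary electrophoresis gives transcript level; positive fitting direction relative to DMSO.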

[20] = biological target: Estrogen-related receptor gamma (Homo sapiens) (UniProt P62508); test: ATG_ERRg_TRANS: Attagene TRANS-FACTORIAL HepG2 Assay for human Estrogen-Related Receptor gamma (ERRg) (AID 2282977); conditions: HepG2 Attagene TRANS reporter, ERRg transactivation;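 also: hits increase reporter signal over DMSO so potencies reflect activators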
Sequence of Estrogen-related receptor gamma (Homo sapiens) (P62508 whole entry, looked up, the tested form may be a part): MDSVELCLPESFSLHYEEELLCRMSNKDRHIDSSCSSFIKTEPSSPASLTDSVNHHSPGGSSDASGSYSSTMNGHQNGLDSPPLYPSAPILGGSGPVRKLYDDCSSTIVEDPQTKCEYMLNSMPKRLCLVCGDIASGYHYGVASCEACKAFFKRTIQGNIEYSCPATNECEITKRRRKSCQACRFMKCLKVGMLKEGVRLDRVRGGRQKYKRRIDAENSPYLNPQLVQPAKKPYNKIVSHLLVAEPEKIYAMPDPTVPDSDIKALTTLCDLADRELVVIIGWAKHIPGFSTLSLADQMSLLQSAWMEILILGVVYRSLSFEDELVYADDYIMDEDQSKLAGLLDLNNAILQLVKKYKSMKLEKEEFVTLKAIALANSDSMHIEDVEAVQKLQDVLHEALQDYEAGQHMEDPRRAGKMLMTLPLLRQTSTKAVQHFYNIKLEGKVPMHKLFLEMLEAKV
Summary of the method: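 Induction of reporter transcripts through a chimeric NR-Gal4 protein is quantified in transfected human HepG2 liver cells after 24 h chemical exposure, using RT-PCR with capillary electrophoresis detection and DMSO as baseline.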

Measured: AC50

CC(=O)C1C(=O)C=C(C)OC1=O (centres undefined)
inactive: [1] | [2] | [3] | [4] | [5] | [6] | [7] | [8] | [9] | [10] | [11] | [12]

CCOC(=O)COC(=O)c1ccccc1C(=O)OCC
inactive: [1] | [2] | [3] | [4] | [5] | [13] | [6] | [14] | [9] | [12]

CC1COC(=O)O1 (centres undefined)
active: [6] 0.0103 µM
inactive: [1] | [2] | [3] | [4] | [5] | [15] | [16] | [17] | [18] | [19] | [9] | [12]

COc1ccc(OC)cc1
inactive: [1] | [2] | [3] | [4] | [5] | [15] | [6] | [16] | [17] | [18] | [14] | [9] | [12]

CCCC[N+](C)(CCCC)CCCC
inactive: [1] | [2] | [3] | [4] | [5] | [6] | [7] | [17] | [18] | [19] | [10] | [12]

O=S(=O)(O)c1cc(S(=O)(=O)O)c2c(N=Nc3ccccc3)c(O)ccc2c1
inactive: [1] | [2] | [3] | [4] | [5] | [6] | [17] | [8] | [18] | [19] | [9] | [12]

O=C1CCCCCCCCCCCC(=O)OCCO1
inactive: [1] | [2] | [3] | [4] | [5] | [15] | [6] | [7] | [20] | [17] | [19] | [14] | [10] | [11] | [12]

O=C1CCC(=O)N1
inactive: [1] | [2] | [3] | [4] | [13] | [15] | [6] | [7] | [20] | [17] | [8] | [18] | [9] | [11] | [12]

CN(C)c1ccc(C=O)cc1
inactive: [1] | [2] | [3] | [4] | [13] | [15] | [6] | [16] | [20] | [17] | [8] | [19] | [14] | [9] | [12]

CCCCOCCOC(=O)c1ccccc1C(=O)OCCOCCCC
active: [4] 11 µM | [11] 45.3 µM
inactive: [1] | [2] | [3] | [13] | [6] | [7] | [8] | [19] | [10] | [12]
